Reference: PubChem BioAssay (Tox21)
Values joined by “and” are separate entries in the source; they are usually repeats but may differ in a detail not shown here. Identical values can stand only once. Records with an inconclusive call do not appear. Active and inactive are the calls of the source. Unless noted, the call rests on the fitted dose curve; in most records, active means well fitted curve in the direction sought with a large enough effect in the repeat runs; inconclusive means weak or mixed curves; inactive means no such curve, though single readings can be large; an effect the other way counts as inactive or inconclusive.

Tests used:
[1] = qHTS assay to identify small molecule agonists of the estrogen receptor beta (ER-beta) signaling pathway - cell viability counter screen (AID 1259380); further: nearly all actives have a fitted effect of over 30% in size; further: potency means the concentration at half of the fitted maximal effect
How it was run: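 Cytotoxicity is measured in parallel with the reporter screen: after 16 hr compound exposure at 37C and a 2 hr LiveBLAzer step, CellTiter-Glo is added to the same ER-beta-UAS-bla HEK293T wells and luminescence read after 30 min.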

[2] = qHTS assay to identify small molecule antagonists of the estrogen receptor beta (ER-beta) signaling pathway - cell viability counter screen (AID 1259382); further: nearly all actives have a fitted effect of over 55% in size; further: potency means the concentration at half of the fitted maximal effect
How it was run: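 Cytotoxicity counter screen multiplexed with the beta-lactamase antagonist assay: GripTite HEK293T ER-beta-bla cells were treated 16 hr with test chemicals in the presence of 1nM 17-beta-estradiol, and viability was measured by CellTiter-Glo.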

[3] = qHTS assay to identify small molecule agonists or antagonists of the thyroid stimulating hormone receptor (TSHR) signaling pathway - wild type cell line counter screen (AID 1259384; calls by dose curve)
How it was run: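 Wild-type Hek293 cells, 800/well, 18 h at 37C, then compound with Ro20-1724 for 30 min RT. cAMP by HTRF (cAMP-d2/anti-cAMP cryptate), 1 h RT, fluorescence read. 15 concentrations, triplicates.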

[4] = target: Thyrotropin receptor (Homo sapiens) (UniProt P16473); assay: qHTS assay to identify small molecule antagonists of the thyroid stimulating hormone receptor (TSHR) signaling pathway (AID 1259385; calls by dose curve; further: nearly all actives have a fitted effect of over 20% in size)
How it was run: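 TSHR-HEK293 cells (800/well) plated 18 h, then compounds with Ro20-1724 and TSH at 1.5 ng/mL final, 30 min at room temperature. cAMP quantified by HTRF (cAMP-d2/anti-cAMP-cryptate, 1 h); 15 concentrations in triplicate.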

[5] = target: Progesterone receptor (Homo sapiens) (UniProt P06401); assay: qHTS assay to identify small molecule antagonists of the progesterone receptor (PR) signaling pathway (AID 1346795; active means well fitted inhibition curve with a large enough effect in the signal ratio in the repeat runs, not every such curve was filed as active; the % refers to the signal ratio; further: potency means the concentration at half of the fitted maximal effect)
How it was run: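 After 6 hr plating at 37C in 2% stripped-serum medium, PR-UAS-bla HEK293T cells got compounds, then 1 nM R5020. Sixteen hours later, LiveBLAzer substrate was applied for 2 hr at room temperature and fluorescence was recorded.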

[6] = qHTS assay to identify small molecule antagonists of the progesterone receptor (PR) signaling pathway - cell viability counter screen (AID 1346798); further: nearly all actives have a fitted effect of over 50% in size; further: potency means the concentration at half of the fitted maximal effect
How it was run: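 Viability was determined by ATP-based luminescence (CellTiter-Glo) in PR-UAS-bla HEK293T cells cultured in 2% charcoal-stripped serum and incubated 16 hr with compounds under R5020 stimulation.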

[7] = qHTS assay to identify small molecule antagonists of the TGF-beta/Smad signaling pathway - cell viability counter screen (AID 1346824); further: nearly all actives have a fitted effect of over 50% in size
How it was run: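 SBE-bla HEK 293T cells, incubated overnight, then compound plus 0.25 ng/mL TGF-beta1 (stock added) for 5 hr at 37 C. Viability was read in the same wells by CellTiter-Glo luminescence after 30 min at room temperature.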

[8] = qHTS assay to identify small molecule agonists of the TGF-beta/Smad signaling pathway - cell viability counter screen (AID 1346829); further: top concentration of the series differs between compounds; nearly all actives have a fitted effect of over 45% in size
How it was run: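 Tox21 qHTS format: SBE-bla HEK 293T cells treated with DMSO-dissolved compounds for 5 hr; CellTiter-Glo luminescence after 30 min at room temperature.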

[9] = qHTS assay to identify small molecule agonists of the TGF-beta/Smad signaling pathway (AID 1346859; active means well fitted activation curve with a large enough effect in the signal ratio in the repeat runs, not every such curve was filed as active; the % refers to the signal ratio; further: series mostly up to about 77 µM)
How it was run: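 Dual-wavelength fluorescence (460/530 nm emission) quantified beta-lactamase expression under the Smad binding element in HEK 293T cells following 5 hr compound treatment at 37 C.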

[10] = target: Thyrotropin-releasing hormone receptor (Homo sapiens) (UniProt P34981); assay: qHTS assay to identify small molecule antagonists of the thyrotropin-releasing hormone receptor (TRHR) signaling pathway (AID 1346877; active means well fitted inhibition curve with a large enough effect in the repeat runs, not every such curve was filed as active; further: series mostly up to about 51 µM)
How it was run: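 Antagonism is measured as suppression of the calcium response to 1 nM TRH in TRHR-HEK293 cells that have been dye-loaded for 2 h at 37 °C after overnight plating. Each compound is tested at 15 concentrations in triplicate.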

[11] = target: Thyrotropin-releasing hormone receptor (Homo sapiens) (UniProt P34981); assay: qHTS assay to identify small molecule agonists of the thyrotropin-releasing hormone receptor (TRHR) signaling pathway (AID 1346891; calls by dose curve;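 further: HEK293 cells expressing TRHR with calcium dye readout; series mostly up to about 58 µM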)
How it was run: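 Kinetic fluorescence (3 min, 1 s intervals) reported intracellular calcium after compound transfer onto TRHR-Hek293 cells pre-loaded with dye for 2 h at 37 °C.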

[12] = Human pregnane X receptor (PXR) small molecule agonists, qHTS cell viability counter screen (AID 1346977); further: nearly all actives have a fitted effect of over 50% in size; further: potency means the concentration at half of the fitted maximal effect
How it was run: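 HepG2 cells stably carrying the PXR-Luc reporter are cultured with 5% charcoal-stripped FBS and treated with compounds for 24hr. CellTiter-Fluor is added at 23hr and fluorescence is read after 1hr.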

[13] = target: Estrogen receptor (Homo sapiens) (UniProt P03372); assay: qHTS assay to identify small molecule agonists of the estrogen receptor alpha (ER-alpha) signaling pathway in the presence of an antagonist (AID 1259383; calls by dose curve; further: top concentration of the series differs between compounds; nearly all actives have a fitted effect of over 15% in size)
How it was run: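 Agonist-mode confirmation in the presence of the ER antagonist ICI-182,780 at 10.0nM final. Breast-derived VM7Luc4E2 reporter cells were exposed to compounds for 22hr, and ERE-driven luciferase was quantified by luminescence.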

[14] = qHTS assay to identify small molecule agonists of the estrogen receptor alpha (ER-alpha) signaling pathway in the presence of an antagonist - cell viability counter screen (AID 1259386);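 further: cells exposed to compounds for 22 h at 37 °C before the viability read; nearly all actives have a fitted effect of over 30% in size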; further: potency means the concentration at half of the fitted maximal effect
How it was run: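 Cytotoxicity was measured in parallel with the ERE-luciferase agonist screen, in the same wells. The cells were VM7Luc4E2, which endogenously express ER-alpha, and treatment was with compounds plus 10.0nM ICI-182,780 for 22hr.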

[15] = target: Androgen receptor (Homo sapiens) (UniProt P10275); assay: qHTS assay to identify small molecule agonists of the androgen receptor (AR) signaling pathway in the presence of an antagonist (AID 1259381; calls by dose curve; further: nearly all actives have a fitted effect of over 15% in size; further: potency means the concentration at half of the fitted maximal effect)
How it was run: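 Agonist-mode confirmation screen: human MDA-kb2 cells stably expressing luciferase under an MMTV promoter bearing AR and GR response elements, co-treated with 3.0uM nilutamide (final). Luminescence measured after 16hr compound incubation.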

[16] = target: Progesterone receptor (Homo sapiens) (UniProt P06401); assay: qHTS assay to identify small molecule agonists of the progesterone receptor (PR) signaling pathway (AID 1346784; calls by dose curve; further: nearly all actives have a fitted effect of over 30% in size)
How it was run: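 The screen uses PR-UAS-bla HEK 293T cells in charcoal-stripped serum (2%). Compounds are applied for 16 hr at 37C after a 6 hr pre-incubation, and reporter activity is detected with a FRET beta-lactamase substrate after 2 hr at room temperature.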

[17] = qHTS assay to identify small molecule agonists of the progesterone receptor (PR) signaling pathway - cell viability counter screen (AID 1346799; calls by dose curve; further: nearly all actives have a fitted effect of over 45% in size; further: potency means the concentration at half of the fitted maximal effect)
How it was run: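 Viability was scored by ATP luminescence (CellTiter-Glo, 30 min, room temperature) in the same wells used for the reporter readout, after 16 hr compound exposure of PR-UAS-bla HEK293T cells.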

[18] = qHTS assay to identify small molecule agonists of the androgen receptor (AR) signaling pathway in the presence of an antagonist - cell viability counter screen (AID 1259379);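 further: MDA-kb2 human breast cancer cells carrying an MMTV luciferase reporter; series mostly up to about 92 µM; nearly all actives have a fitted effect of over 25% in size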
How it was run: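 Cytotoxicity is assessed by CellTiter-Fluor in MDA-kb2 cells carrying an MMTV-driven luciferase reporter. Cells receive 3.0uM nilutamide plus compounds at 15 concentrations and incubate 16 hr at 37C without CO2 before fluorescence reading.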

Measured: Potency

Chain of Thyrotropin-releasing hormone receptor (Homo sapiens) (P34981 whole entry, looked up): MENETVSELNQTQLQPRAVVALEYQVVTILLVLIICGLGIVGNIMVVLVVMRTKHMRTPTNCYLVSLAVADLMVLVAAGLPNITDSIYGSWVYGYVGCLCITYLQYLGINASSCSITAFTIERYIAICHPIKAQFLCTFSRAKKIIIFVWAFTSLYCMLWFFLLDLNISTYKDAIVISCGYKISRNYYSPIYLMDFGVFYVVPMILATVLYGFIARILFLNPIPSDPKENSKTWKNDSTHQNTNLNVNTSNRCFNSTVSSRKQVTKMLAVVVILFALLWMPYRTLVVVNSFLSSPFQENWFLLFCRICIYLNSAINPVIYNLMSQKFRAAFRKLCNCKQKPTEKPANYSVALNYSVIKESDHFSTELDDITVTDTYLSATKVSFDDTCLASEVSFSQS
Chain of Progesterone receptor (Homo sapiens) (P06401 whole entry, looked up): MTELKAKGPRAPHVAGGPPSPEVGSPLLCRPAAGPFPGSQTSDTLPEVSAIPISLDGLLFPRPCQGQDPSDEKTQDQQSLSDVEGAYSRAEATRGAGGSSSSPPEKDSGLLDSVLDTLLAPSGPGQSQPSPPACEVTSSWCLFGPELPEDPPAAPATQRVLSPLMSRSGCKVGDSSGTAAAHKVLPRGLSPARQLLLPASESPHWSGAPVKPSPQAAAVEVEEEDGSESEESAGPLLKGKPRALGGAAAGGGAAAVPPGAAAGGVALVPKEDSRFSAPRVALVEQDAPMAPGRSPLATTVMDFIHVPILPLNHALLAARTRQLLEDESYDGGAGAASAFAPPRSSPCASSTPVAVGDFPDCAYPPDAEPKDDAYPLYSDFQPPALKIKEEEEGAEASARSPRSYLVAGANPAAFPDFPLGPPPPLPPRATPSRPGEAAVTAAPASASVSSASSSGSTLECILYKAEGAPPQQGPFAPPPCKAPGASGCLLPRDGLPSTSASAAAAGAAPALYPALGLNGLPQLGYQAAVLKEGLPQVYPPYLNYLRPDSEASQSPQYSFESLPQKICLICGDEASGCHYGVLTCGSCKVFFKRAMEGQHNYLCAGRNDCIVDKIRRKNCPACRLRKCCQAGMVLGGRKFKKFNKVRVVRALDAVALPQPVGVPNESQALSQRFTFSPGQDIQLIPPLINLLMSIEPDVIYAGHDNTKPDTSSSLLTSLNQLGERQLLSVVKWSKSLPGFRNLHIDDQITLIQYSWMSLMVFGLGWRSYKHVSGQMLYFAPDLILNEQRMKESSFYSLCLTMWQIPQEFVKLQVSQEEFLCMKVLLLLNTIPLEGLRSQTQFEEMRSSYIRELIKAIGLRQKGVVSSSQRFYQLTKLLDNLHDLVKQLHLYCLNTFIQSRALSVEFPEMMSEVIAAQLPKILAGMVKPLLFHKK
Chain of Estrogen receptor (Homo sapiens) (P03372 whole entry, looked up): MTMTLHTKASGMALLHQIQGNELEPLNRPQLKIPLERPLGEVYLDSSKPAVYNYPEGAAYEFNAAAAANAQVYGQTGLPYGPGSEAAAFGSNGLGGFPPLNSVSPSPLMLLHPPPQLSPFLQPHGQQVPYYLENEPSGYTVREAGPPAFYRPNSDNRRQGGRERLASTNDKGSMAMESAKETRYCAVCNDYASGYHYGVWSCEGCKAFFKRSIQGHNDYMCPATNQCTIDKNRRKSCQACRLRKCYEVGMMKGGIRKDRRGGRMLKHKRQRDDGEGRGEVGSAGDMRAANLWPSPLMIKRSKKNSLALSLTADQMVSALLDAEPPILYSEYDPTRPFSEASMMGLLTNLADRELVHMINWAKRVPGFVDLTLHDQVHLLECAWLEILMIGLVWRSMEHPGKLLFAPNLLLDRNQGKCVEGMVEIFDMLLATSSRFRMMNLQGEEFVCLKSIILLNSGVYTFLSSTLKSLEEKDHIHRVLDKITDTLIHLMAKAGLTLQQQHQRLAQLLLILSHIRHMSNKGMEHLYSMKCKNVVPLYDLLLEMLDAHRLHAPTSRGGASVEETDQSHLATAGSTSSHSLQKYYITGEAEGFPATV
Chain of Thyrotropin receptor (Homo sapiens) (P16473 whole entry, looked up): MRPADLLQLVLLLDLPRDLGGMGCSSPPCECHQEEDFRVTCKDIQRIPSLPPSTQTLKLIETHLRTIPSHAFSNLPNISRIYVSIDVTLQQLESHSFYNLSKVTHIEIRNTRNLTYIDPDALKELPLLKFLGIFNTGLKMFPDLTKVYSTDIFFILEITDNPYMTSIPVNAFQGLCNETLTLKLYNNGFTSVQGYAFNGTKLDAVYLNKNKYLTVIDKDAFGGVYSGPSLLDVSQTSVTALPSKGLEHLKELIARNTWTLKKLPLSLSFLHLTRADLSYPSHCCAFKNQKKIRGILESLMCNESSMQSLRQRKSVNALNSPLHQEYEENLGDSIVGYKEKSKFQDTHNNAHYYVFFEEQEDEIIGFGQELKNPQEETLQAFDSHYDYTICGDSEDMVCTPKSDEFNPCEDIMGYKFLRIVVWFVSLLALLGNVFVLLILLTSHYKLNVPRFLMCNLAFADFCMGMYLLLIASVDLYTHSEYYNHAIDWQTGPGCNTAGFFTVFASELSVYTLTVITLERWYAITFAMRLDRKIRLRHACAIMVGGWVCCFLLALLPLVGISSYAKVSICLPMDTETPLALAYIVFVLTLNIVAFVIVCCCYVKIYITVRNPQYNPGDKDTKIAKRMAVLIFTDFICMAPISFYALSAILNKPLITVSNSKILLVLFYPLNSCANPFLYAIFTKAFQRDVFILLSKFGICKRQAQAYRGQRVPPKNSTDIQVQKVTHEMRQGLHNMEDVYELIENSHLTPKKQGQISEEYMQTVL
Chain of Androgen receptor (Homo sapiens) (P10275 whole entry, looked up): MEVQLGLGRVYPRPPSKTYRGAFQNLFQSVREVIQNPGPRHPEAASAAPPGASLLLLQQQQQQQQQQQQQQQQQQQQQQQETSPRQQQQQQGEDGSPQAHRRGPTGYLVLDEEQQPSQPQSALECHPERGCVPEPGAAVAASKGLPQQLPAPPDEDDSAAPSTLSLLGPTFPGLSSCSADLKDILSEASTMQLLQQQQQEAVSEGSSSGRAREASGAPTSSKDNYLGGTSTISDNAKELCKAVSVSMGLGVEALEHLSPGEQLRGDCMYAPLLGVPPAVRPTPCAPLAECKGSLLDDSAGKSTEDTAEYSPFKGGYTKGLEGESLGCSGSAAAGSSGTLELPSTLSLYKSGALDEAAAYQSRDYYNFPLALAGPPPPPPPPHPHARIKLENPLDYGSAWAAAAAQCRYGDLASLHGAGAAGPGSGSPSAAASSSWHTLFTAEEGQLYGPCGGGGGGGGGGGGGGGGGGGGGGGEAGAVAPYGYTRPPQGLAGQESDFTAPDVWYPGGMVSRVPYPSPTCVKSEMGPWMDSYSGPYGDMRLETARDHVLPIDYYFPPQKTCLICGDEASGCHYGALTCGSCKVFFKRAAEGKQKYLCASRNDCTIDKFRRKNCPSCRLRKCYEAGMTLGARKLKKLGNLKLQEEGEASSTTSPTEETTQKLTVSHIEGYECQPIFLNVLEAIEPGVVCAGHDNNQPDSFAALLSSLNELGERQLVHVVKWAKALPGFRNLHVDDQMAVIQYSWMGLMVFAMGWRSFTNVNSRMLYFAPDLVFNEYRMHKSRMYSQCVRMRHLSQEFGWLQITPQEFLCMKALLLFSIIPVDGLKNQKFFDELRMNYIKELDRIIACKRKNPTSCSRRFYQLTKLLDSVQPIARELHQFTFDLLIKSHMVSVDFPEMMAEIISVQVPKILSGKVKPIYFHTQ

CCCCCCCC/C=C\CCCCCCCC(=O)N(C)CC(=O)O
inactive: [3] | [4] | [7] | [8] | [9] | [10] | [11] | [12]
active: [1] 54.5 µM | [2] 61.1 µM | [5] 24.3 µM | [6] 68.6 µM

CC1=C(/C=C/C(C)=C/C=C/C(C)=C/C(=O)Nc2ccc(O)cc2)C(C)(C)CCC1
inactive: [13] | [3] | [4] | [7] | [8] | [9] | [10] | [11]
active: [1] 62.7 µM and 26.6 µM | [2] 70.3 µM | [14] 31.4 µM and 13.3 µM

O=C(NO)c1ccccc1
inactive: [15] | [3] | [8] | [9] | [10] | [11] | [12]

CNCC[C@H](Oc1cccc2ccccc12)c1cccs1
active: [1] 16.8 µM | [2] 13.3 µM | [6] 23.7 µM | [17] 21.1 µM | [12] 29.8 µM
not listed: [5] | [13] | [15] | [18]
inactive: all other assays above

N#CSCSc1nc2ccccc2s1
active: [1] 8.63 µM | [12] 19.3 µM
inactive: [13] | [3] | [14] | [17] | [9] | [11]

CCCCCCCC(OC)OC
not listed: [7] | [15] | [18]
inactive: all other assays above

CCNc1nc(NC(C)CC)nc(OC)n1 (stereo not drawn)
not listed: [5] | [13] | [15] | [18]
inactive: all other assays above

Clc1ccccc1CN1CCc2sccc2C1
inactive: [18] | [2] | [14] | [6] | [8] | [10] | [11] | [12]

CN1[C@@H]2CC[C@@H]1CC(OC(=O)C(CO)c1ccccc1)C2 (stereo partly drawn)
inactive: [1] | [2] | [14] | [16] | [5] | [7] | [9]

C[C@H]1O[C@@H](O[C@H]2[C@@H](O)C[C@H](O[C@H]3[C@@H](O)C[C@H](O[C@H]4CC[C@@]5(C)[C@H](CC[C@@H]6[C@@H]5C[C@@H](O)[C@]5(C)[C@@H](C7=CC(=O)OC7)CC[C@]65O)C4)O[C@@H]3C)O[C@@H]2C)C[C@H](O)[C@@H]1O
inactive: [14] | [16] | [12]
active: [1] 86.4 nM and 95.8 nM | [15] 0.172 µM | [2] 61.2 nM and 76.1 nM | [17] 122 nM and 191 nM
